These results are taken from ChEMBL document CHEMBL4808148, “HDAC6 screening dataset using tau-based substrate in an enzymatic assay yields selective inhibitors and activators” (2021).

Each structure is given as a SMILES string. In all, about 5,600 compounds went through this assay and about 150 (2.7%) showed an effect of 50% or more. This is one part of a sample in which strong results are shown more often than they occur.

The experiment concerns the target T1, Protein deacetylase HDAC6 (Homo sapiens) (UniProt Q9UBN7).
T1 sequence (whole entry): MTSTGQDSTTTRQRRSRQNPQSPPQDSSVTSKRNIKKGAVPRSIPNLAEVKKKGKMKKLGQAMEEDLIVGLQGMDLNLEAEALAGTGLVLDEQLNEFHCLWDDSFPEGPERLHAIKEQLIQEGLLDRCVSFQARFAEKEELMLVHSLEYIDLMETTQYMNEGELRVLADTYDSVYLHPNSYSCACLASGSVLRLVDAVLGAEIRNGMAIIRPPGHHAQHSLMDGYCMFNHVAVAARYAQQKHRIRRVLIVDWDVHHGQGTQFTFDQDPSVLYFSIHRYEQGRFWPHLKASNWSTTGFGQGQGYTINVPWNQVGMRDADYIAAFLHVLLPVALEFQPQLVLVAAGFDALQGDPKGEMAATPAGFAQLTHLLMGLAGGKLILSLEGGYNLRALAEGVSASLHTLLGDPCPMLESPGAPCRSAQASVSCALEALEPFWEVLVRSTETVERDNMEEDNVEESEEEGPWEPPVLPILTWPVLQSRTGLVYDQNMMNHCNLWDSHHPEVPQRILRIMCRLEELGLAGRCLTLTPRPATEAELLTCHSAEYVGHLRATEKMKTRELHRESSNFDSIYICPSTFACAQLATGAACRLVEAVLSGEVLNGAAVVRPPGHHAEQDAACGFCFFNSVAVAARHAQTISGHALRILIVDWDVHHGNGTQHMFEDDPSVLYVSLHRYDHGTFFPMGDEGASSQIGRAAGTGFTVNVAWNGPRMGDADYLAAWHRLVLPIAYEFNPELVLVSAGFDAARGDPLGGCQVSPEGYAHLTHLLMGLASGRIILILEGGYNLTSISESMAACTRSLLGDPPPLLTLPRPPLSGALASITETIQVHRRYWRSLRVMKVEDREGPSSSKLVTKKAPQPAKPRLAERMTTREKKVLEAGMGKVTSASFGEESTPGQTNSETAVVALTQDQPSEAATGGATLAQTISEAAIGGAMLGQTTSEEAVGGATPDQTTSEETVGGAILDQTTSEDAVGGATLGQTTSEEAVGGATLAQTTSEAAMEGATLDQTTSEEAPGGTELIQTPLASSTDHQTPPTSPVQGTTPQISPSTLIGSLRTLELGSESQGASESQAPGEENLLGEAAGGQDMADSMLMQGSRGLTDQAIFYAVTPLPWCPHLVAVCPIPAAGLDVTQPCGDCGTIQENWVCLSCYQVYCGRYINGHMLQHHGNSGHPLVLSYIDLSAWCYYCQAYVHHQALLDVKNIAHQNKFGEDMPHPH
The settings on record: at 10 µM.
What is called inhibition is the change of the read-out against control, counted positive when it falls. Consider `CC[N+](CC)(CC)CCOc1ccc(/C=C/c2ccccc2)cc1`, for which the inhibition is -3.25%.

As for `CCOc1cccc(NC(=O)c2ccc(N3CCCC3)c(C(F)(F)F)c2)c1`, the inhibition is 0.15%.

On to `Nc1ccc(S(N)(=O)=O)cc1`, for which the inhibition is -5.55%.

As for `NCCNS(=O)(=O)c1ccc(Cl)c2ccncc12`, the inhibition is -2.71%.

On to `CCc1ccc(/C=C2/SC(=S)NC2=O)cc1`, for which the inhibition was 16.7%.

`Nc1n[nH]c2nc3ccccc3nc12`: the inhibition is 33.5%.

`COc1cc2nc(N3CCN(C(=O)COc4c(OC)cccc4C(C)C)CC3)nc(N)c2cc1OC`: the inhibition worked out at 4.56%.

For `CCOc1cc(OCC)c(C(=O)CCC(=O)O)cc1OCC`, the inhibition was -6.02%.

Turning to `Nc1ccn([C@@H]2O[C@@](CO)(CCl)[C@@H](O)[C@H]2F)c(=O)n1`, the inhibition came out at -1.66%.

Take `N=C(N)NC(=N)Nc1cccc(Cl)c1`: the inhibition was -4.52%.

Regarding `Cc1cc(Cl)ccc1OCCCC(=O)NO`, the inhibition came to 87.1%.

Consider `CC(=O)N(OCc1ccccc1)[C@@H]1c2cc(C#N)ccc2OC(C)(C)[C@H]1O`, for which the inhibition was 0.48%.

Turning to `Nc1ccc(C(=O)O)c(O)c1`, the inhibition came to -3.77%.

Take `COc1cc(C(=O)OCCCN2CCCN(CCCOC(=O)c3cc(OC)c(OC)c(OC)c3)CC2)cc(OC)c1OC`: the inhibition came to -3.62%.

Turning to `C/C(O)=C(\C#N)C(=O)Nc1ccc(C(F)(F)F)cc1`, the inhibition turned out to be 98.6%.

As for `COc1ccc(S(=O)(=O)Nc2cc(Cl)cc(Cl)c2OC)cc1N1CCNCC1`, the inhibition is -0.38%.

With `Fc1ccc(-c2cncc(CN3CCN(c4cccc5c4OCCO5)CC3)c2)cc1`, the inhibition was 2%.

Turning to `N#Cc1ccc(-c2ccc(S(=O)(=O)Nc3cccc(N)n3)cc2)cc1`, the inhibition stood at 2.23%.

As to `Cc1cc(SCc2sc(-c3ccc(C(F)(F)F)cc3)nc2C)ccc1OCC(=O)O`, the inhibition turned out to be 3.31%.

Take `CCOC(=O)c1ccc(OC(=O)CCCCCNC(=N)N)cc1`: the inhibition was 22.4%.

For the molecule `O=C(O)c1cccc(-c2noc(-c3ccccc3F)n2)c1`, the inhibition was 99.8%.

As for `CS(=O)(=O)N(Cc1ccco1)CC(O)Cn1c2ccccc2c2ccccc21` (stereo not given), the inhibition worked out at -5.79%.

Turning to `O=C1C[C@@H](c2ccccc2)Oc2cc(O)cc(O)c21`, the inhibition was 4%.

As for `O=C(O)Cc1ccc(CCNS(=O)(=O)c2ccc(Cl)cc2)cc1`, the inhibition amounted to 9.85%.

As for `CSc1nc(-c2ccc(F)cc2)c(-c2ccnc(NC(C)c3ccccc3)c2)[nH]1` (stereo not given), the inhibition stood at -0.06%.

As for `O=C(O)C(O)C(O)C(O)C(O)CO` (stereo not given), the inhibition stood at -3.09%.

For `Cc1ccc2c(c1)c1c(n2CCc2ccc(C)nc2)CCN(C)C1`, the inhibition is 0.41%.

As to `C=C1/C(=C\C=C2/CCC[C@]3(C)[C@@H]([C@H](C)OCCC(C)(C)O)CC[C@@H]23)C[C@@H](O)C[C@@H]1O`, the inhibition was determined as 1.22%.

With `O=C(N/N=C/c1ccccc1O)c1ccccc1O`, the inhibition stood at 77.3%.

Consider `O=c1oc2cc(O)ccc2s1`, for which the inhibition stood at -3.98%.

For `CCCCOc1nc(N)c2c(n1)N(Cc1cccc(CN3CCCC3)c1)CC(=O)N2`, the inhibition was 3.13%.

For the molecule `C/C(=N\c1ccccc1N)c1c(C)cc(=O)n(O)c1O`, the inhibition turned out to be 2.45%.

`CCc1nn(CCO)c(CC)c1Oc1cc(C#N)cc(C#N)c1`: the inhibition is -5.93%.

Consider `COc1ccc(/C=C\c2cc(OC)c(OC)c(OC)c2)cc1O`, for which the inhibition was -2.33%.

For `Cc1cccc(/C=C/c2ccccc2)n1`, the inhibition was determined as 98.2%.

Consider `N#Cc1c(N)nc(SCc2ncc[nH]2)c(C#N)c1-c1ccc(O)cc1`, for which the inhibition came out at 4.89%.

Regarding `O=C1c2ccccc2-n2c1nc1ccccc1c2=O`, the inhibition amounted to 68.6%.

Consider `C[C@H](C[C@H](N)C(=O)O)C(=O)O`, for which the inhibition turned out to be 2.11%.

Turning to `O=C(/C=C/c1ccc(O)c(O)c1)O[C@H](Cc1ccc(O)c(O)c1)C(=O)O`, the inhibition was 3.24%.

Turning to `Cc1ccc2c(N3CCN(CCc4cccc(N5CCNC5=O)c4)CC3)cccc2n1`, the inhibition worked out at -3.2%.

Take `O=C(O)/C=C/c1ccc(O)c(O)c1`: the inhibition was -0.33%.

As to `Oc1cc(O)cc(O)c1`, the inhibition is 2.03%.

On to `O=C(O)Cc1cc2ccccc2nc1C(=O)O`, for which the inhibition is 6.45%.

As to `C[C@H](NC(=O)Cc1cc(F)cc(F)c1)C(=O)N[C@H](C(=O)OC(C)(C)C)c1ccccc1`, the inhibition was -6.8%.

With `O=C(O)c1ccc(CN2CCC(CN[C@@H]3C[C@H]3c3ccccc3)CC2)cc1`, the inhibition is 8.19%.

Take `O=C(Nc1ccc([N+](=O)[O-])cc1Cl)c1cc(Cl)ccc1O`: the inhibition came out at 97%.

Turning to `C[C@@H]1CC(=O)c2c(ccc3c2C(=O)c2cccc(O)c2C3=O)C1`, the inhibition worked out at 77.5%.

`CC(C(=O)O)c1ccc2c(c1)CC(=O)c1ccccc1S2` (stereo not given): the inhibition was -3.15%.

Regarding `C/C(=N\NC(=O)C(NC(=O)c1ccccc1)c1n[nH]c(=O)c2ccccc12)c1cccc(Br)c1` (stereo not given), the inhibition is 0.86%.

For the molecule `NCCNc1ccc(NCCN)c2c1C(=O)c1ccncc1C2=O`, the inhibition turned out to be 62.5%.

As to `Cn1cc(/C=C2/C(=O)Nc3cccnc32)c2ccccc21`, the inhibition was found to be 66.2%.

Consider `NC(=O)c1cccnc1`, for which the inhibition is 9.25%.

For the molecule `NC(=O)c1ccc2[nH]ccc2c1`, the inhibition was determined as -7.83%.

Turning to `NC(=O)CCCCn1ccc(/N=C(\N)NCC(F)(F)F)n1`, the inhibition was found to be -7.78%.

In the case of `O=C(CCCCCCC(=O)Nc1cccnc1)NO`, the inhibition was 98.1%.
